In PubChem BioAssay (Tox21):
Results filed as inconclusive are left out. Where a call stands in place of a potency, no number is given. Active and inactive are the calls of the source. Calls follow the shape of the dose curve; as a rule, active = well fitted inhibition curve with a large enough effect in the signal ratio in the repeat runs (not every such curve was filed as active); inconclusive = weak or mixed curves, or effect the other way; inactive = no such curve, though single readings can be large or run the other way; the % refers to the signal ratio.

These compounds were tested against Vitamin D3 receptor (Homo sapiens) (UniProt P11473) (assay: qHTS assay to identify small molecule antagonists of the vitamin D receptor (VDR) signaling pathway (AID 743223)). Details: VDR-UAS-bla HEK293T, beta-lactamase FRET ratio, 16 h; series mostly up to 61 µM.
Source text: U.S. Tox21 Program National Center for Advancing Translational Sciences [NCATS] NIH Chemical Genomics Center [NCGC] U.S. Environmental Protection Agency [EPA] National Institutes of Environmental Health Sciences [NIEHS] National Toxicology Program [NTP] U.S. Food and Drug Administration [FDA] Tox21 Assay Overview: The vitamin D receptor (VDR), a member of nuclear hormone receptor superfamily, plays a critical role in calcium homeostasis and bone metabolism. It is also involved in cell differentiation and growth, and thrombogenicity.
Tox21 Assay Protocol Summary: VDR-bla cells were dispensed at 2,000 cells/5 uL of assay medium per well into black wall/clear-bottom 1536-well plates using a Multidrop Combi (Thermo Fisher Scientific, Waltham, MA) dispenser. After the assay plates were incubated at a 37C and 5% CO2 for 4 h, 23 nL of compounds dissolved in DMSO, positive controls or DMSO only was transferred to the assay plate by a Pintool station (Kalypsys, San Diego, CA), followed by addition of 1 uL of 1alpha, 25-Dihydroxy Vitamin D3 (3 nM, final concentration in the wells) using a Bioraptr Flying Reagent Dispenser (FRD) workstation (Beckman Coulter, Indianapolis, IN). The plates were incubated at 37C and 5% CO2 for 16 h, and then 1 uL of LiveBLAzerTM B/G FRET substrate was added using a Bioraptr FRD. The plates were incubated at room temperature for 2 h and fluorescence intensity was measured by an Envision plate reader (PerkinElmer, Shelton, CT).
Potency is read from the fitted curve at half-maximal effect.

Sequence of Vitamin D3 receptor (Homo sapiens) (P11473 whole entry, looked up): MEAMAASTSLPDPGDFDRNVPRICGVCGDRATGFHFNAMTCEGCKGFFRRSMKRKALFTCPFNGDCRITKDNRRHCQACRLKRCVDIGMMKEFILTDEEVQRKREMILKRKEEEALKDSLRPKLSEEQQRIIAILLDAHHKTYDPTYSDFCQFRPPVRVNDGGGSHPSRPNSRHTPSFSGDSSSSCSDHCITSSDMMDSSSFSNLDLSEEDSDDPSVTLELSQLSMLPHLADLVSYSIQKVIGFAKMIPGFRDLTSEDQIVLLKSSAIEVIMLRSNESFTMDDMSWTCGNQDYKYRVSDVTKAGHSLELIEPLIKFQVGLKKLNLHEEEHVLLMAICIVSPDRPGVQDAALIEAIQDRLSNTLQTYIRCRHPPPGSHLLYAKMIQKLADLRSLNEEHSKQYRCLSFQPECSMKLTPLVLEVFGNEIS

Compound | Potency
CCOC(=O)/C=C\C(=O)OCC | inactive
CS(=O)(=O)c1ccc([C@@H](O)[C@@H](CO)NC(=O)C(Cl)Cl)cc1 | inactive
CCCCNC(N)=O | inactive
OC[C@@H](O)[C@H](O)[C@H](O)[C@@H](O)CO | inactive
O=S(=O)(O)c1cc(S(=O)(=O)O)c2c(N=Nc3ccccc3)c(O)ccc2c1 | inactive
c1ccc2[nH]cnc2c1 | inactive
CC1(C)O[C@@H]2C[C@H]3[C@@H]4C[C@H](F)C5=CC(=O)CC[C@]5(C)[C@H]4[C@@H](O)C[C@]3(C)[C@]2(C(=O)CO)O1 | inactive
S=c1nc[nH]c2nc[nH]c12 | inactive
CCC(=O)O | inactive
CCc1ccccc1O | inactive
NCCc1ccc(O)c(O)c1 | inactive
CCCCCCCCCCC=CC1CC(=O)OC1=O (stereo not given) | inactive
Oc1ccc(OCc2ccccc2)cc1 | inactive
O=C1CCCCC1 | inactive
CS(=O)(=O)Nc1ccc([N+](=O)[O-])cc1Oc1ccccc1 | inactive
OCC#CCO | inactive
CCCCC(CC)COC(=O)/C=C\C(=O)OCC(CC)CCCC (stereo not given) | inactive
CN(C)c1ccc(C(=N)c2ccc(N(C)C)cc2)cc1 | 5.93 µM (active)
O=C(O)c1ccc([N+](=O)[O-])cc1 | inactive
COCC(=O)O | inactive

Compound | Potency
CCCCOCCO | inactive
O=S(=O)(Oc1ccc(Cl)cc1Cl)c1ccccc1 | inactive
CCCCC(CC)COC(C)=O (stereo not given) | inactive
C[C@@H]1O[C@@H](OC[C@H]2O[C@@H](Oc3c(-c4ccc(O)c(O)c4)oc4cc(O)cc(O)c4c3=O)[C@H](O)[C@@H](O)[C@@H]2O)[C@H](O)[C@H](O)[C@H]1O | inactive
OC1CCCC1 | inactive
CCCCCCCCCC(=O)O | inactive
CCc1ccc(O)cc1 | inactive
CC(C)NCC(O)COc1cccc2ccccc12 (stereo not given) | inactive
COC(=O)c1ccccc1O | inactive
CC[Si](OC(C)=O)(OC(C)=O)OC(C)=O | inactive
O=C(Oc1ccccc1)c1ccc(O)cc1 | inactive
CN(C)c1cccc(O)c1 | inactive
NC(=O)/N=N/C(N)=O | inactive
C=CC(=O)OCCCCCCCC(C)C | inactive
C=C(C)C(=O)OCCCCCCCCCCCC | inactive
CCCCCC/C=C/CCCCCCCC(=O)O | inactive
OCCOCCOCCOCCO | inactive
NCc1cccc(CN)c1 | inactive
CCOC(=O)[C@H](CCc1ccccc1)N[C@@H](C)C(=O)N1Cc2ccccc2C[C@H]1C(=O)O | inactive
COC(=O)c1ccc(C(=O)OC)cc1 | inactive
